Experimental findings from PubChem BioAssay (EPA / NIEHS) are described below.

Records with an inconclusive call do not appear. Calls of active or inactive are those of the source. Rule for the calls: active = hit-call score of the fitted dose curve at least 0.9, where 1 is the maximum; inconclusive = response in the unintended direction; inactive = score below 0.9.

The nature of the test: ACEA_ER_AUC_viability: ACEA Biosciences xCELLigence Real-Time Cell Analysis on Estrogen Receptor Agonism for Viability (AID 2283782).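 Note: continuous compound exposure with impedance area under curve over 80 h; hit means loss of impedance signal meaning reduced cell growth or viability.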 Put shortly: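 T-47D human breast cells in phenol red-free RPMI1640 with 10% charcoal-stripped FBS were dosed with an 8-point 1:4 dilution series from 100 uM top final concentration, in duplicate. Impedance-based growth was followed for 80 h; AUC analysed versus DMSO.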
For `C=C(C)CCCC`, the compound was classed as inactive.
Same read-out and setting: the entry for `OCC(O)CC(F)(F)C(F)(F)C(F)(F)C(F)(F)C(F)(F)C(F)(F)C(F)(F)C(F)(F)F` (centres undefined) is “inactive”; for `O=C1OC(=O)c2ccc3c4c(ccc1c24)C(=O)OC3=O` it is “inactive”; for `O=C=Nc1cccc2c(N=C=O)cccc12` it is “inactive”.
What is called AC50 is the midpoint of the concentration-response curve, whichever way the signal moves. For `O=C(Cl)c1ccc(Cl)cc1Cl`, the AC50 is 78.9 µM (active).
For `Cc1cnccn1`, the call was inactive.
As to `CC(O)C#CC(C)O` (centres undefined), the AC50 was 26.7 µM (active).
As to `CC1=CC2C3C=CC(C3)C2C1C` (centres undefined), the concentration at half-maximal activity (AC50) is 50 µM (active).
Turning to `C[Si](C)O[Si](C)C`, the concentration at half-maximal activity (AC50) is 50 µM (active).
Consider `CC(=O)C=O`, for which the result was inactive.
Same read-out and setting: to `CCc1ccc(C)nc1` belongs “inactive”.
Turning to `Cc1cc(C)c(O)c(C(C)(C)C)c1`, the half-maximal activity concentration (AC50) was 90.6 µM (active).
On the same count and under the same terms, the figure for `CCCCCC/C=C/CCCCCCCC(=O)O` is 50 µM (active).
As to `COC(=O)c1ccc(C=O)cc1`, the result was inactive.
Turning to `CCCC(=O)OCC(COC(=O)CCC)OC(=O)CCC`, the outcome was inactive.
The same measure, in the same setting: the entry for `CCC/C=C/CO` is “inactive”.
The same measure, in the same setting: to `CC1=CCC(=O)O1` belongs “inactive”; to `NC(O)(C(F)(F)F)C(F)(F)F`, “inactive”.
Consider `OCC(F)(F)C(F)(F)C(F)(F)C(F)(F)C(F)(F)C(F)(F)C(F)(F)C(F)(F)CO`, for which the half-maximal activity concentration (AC50) is 75 µM (active).
As for `CCCCCCCCCCCC(=O)Cl`, the AC50 is 79.8 µM (active).
Regarding `C=CC(=O)OCC(F)(F)C(F)(F)C(F)(F)C(F)(F)C(F)(F)C(F)(F)C(F)(F)C(F)F`, the outcome was inactive.
As to `CCC(C)CO` (centres undefined), the half-maximal activity concentration (AC50) was 74.7 µM (active).
In the case of `FC(F)(F)C(F)(F)C(F)(F)C(F)(F)C(F)(F)C(F)(F)CC[Si](Cl)(Cl)Cl`, the compound was called inactive.
On the same count and under the same terms, to `CO[Si](C)(CCC(F)(F)C(F)(F)C(F)(F)C(F)(F)C(F)(F)C(F)(F)F)OC` belongs “inactive”.
